Compound activity: PubChem, several laboratories
F-actin modifier – modifiers of F-actin cytoskeleton organization, primary screen, imaging, HUVEC, phalloidin staining, high-content imaging; HUVEC TNFa F-actin phalloidin imaging; actives 0.18% (n = 91,000); inhibition, % at 2 µM; AID 836, 2007;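 active means inhibition above the batch mean plus 3 SD and confirmed as a hit by visual image inspection, cut at about 30% in these data, passing the limit was not always enough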
E-sel TNF inh – E-selectin induction blockers in HUVEC – imaging, immunofluorescence, high content, primary screen | HUVEC TNFa-induced E-selectin immunofluorescence | inhibition, % at 2 µM | actives 0.71% (n = 120,000) | AID 1246, 2008;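 active means inhibition above the batch mean plus 3 SD, and confirmed as a hit on visual image review, cut at about 43% in these data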;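 further: 0% = TNF-stimulated DMSO wells and 100% = unstimulated control wells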
sEH inh – soluble epoxide hydrolase inhibitors, primary screen, biochemical, human sEH | recombinant human sEH enzymatic activity assay | inhibition, % at 2 µM | actives 0.34% (n = 91,000) | AID 707, 2007; in the data active means inhibition above about 80%
Target sequence (P34913 whole entry, looked up): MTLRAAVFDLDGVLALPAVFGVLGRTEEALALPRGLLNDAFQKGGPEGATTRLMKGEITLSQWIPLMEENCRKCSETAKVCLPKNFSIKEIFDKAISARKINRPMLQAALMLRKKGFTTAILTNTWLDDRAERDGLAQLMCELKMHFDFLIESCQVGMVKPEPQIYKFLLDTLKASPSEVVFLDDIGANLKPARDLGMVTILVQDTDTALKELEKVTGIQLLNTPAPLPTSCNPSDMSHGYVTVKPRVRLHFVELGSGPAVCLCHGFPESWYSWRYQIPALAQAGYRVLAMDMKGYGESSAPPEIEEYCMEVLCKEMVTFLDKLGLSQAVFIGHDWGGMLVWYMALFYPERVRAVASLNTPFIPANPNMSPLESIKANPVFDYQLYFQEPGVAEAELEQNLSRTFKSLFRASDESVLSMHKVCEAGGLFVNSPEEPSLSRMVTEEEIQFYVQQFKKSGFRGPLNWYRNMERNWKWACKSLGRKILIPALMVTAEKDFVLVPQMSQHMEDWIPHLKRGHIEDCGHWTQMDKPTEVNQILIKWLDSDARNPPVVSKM
Phagocyt inh – inhibitors of macrophage phagocytosis, primary screen, imaging, J774A.1 cells, IgG beads; actives 0.07% (n = 110,000); J774A.1 macrophage IgG-bead phagocytosis; inhibition, % at 5 µM;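 active means inhibition above the mean of the plate negative controls plus 5 SD, cut at about 13% in these data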;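 further: phagocytic index as fraction of beads internalized from green versus red external bead signal; plate controls were DMSO negative control for no effect and cytochalasin-D positive control for full effect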
sdo1 growth – growth rescue of sdo1-depleted yeast, primary screen, S. cerevisiae, bone marrow failure model. AID 817, 2007. S. cerevisiae sdo1-depleted JHY4D growth rescue, OD600 30 h; stronger effect = higher value; pdr5 snq2 efflux-pump mutant strain. actives 0.21% (n = 140,000). z-score at 10 µM;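 active means z-score above 3 at both the 24 hr and the 30 hr optical density reads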;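 further: z-score against mean and SD of all compound wells on the same plate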
sEH act – soluble epoxide hydrolase activators, primary screen, biochemical, human sEH | actives 0.04% (n = 91,000) | purified human sEH enzymatic activity, activator screen | activation, % at 2 µM | AID 717, 2007; in the data active means activation above about 37%
SDO1 rescue DR – SDO1-depleted yeast growth rescue, concentration-response, diseases of bone marrow failure, JHY4D, OD600 | shares compounds with sdo1 growth | S. cerevisiae JHY4D (SDO1-depleted) growth rescue, 30 h; stronger effect = higher value; efflux-deficient strain, SNQ2 and PDR5 mutated | OD recovery (concentration not given with the values) | actives 44% (n = 440) | AID 949, 2007;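 active means yeast growth recovered at 30 hours, either rising with dose fitted slope above 0.001 or with average optical density gain above 0.07, some results past the limit were not filed as active; inactive means growth falling with dose or no effect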;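 further: gain in OD600 from 0 h to 30 h averaged across all seven doses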
Active calls of the source: *; / = no result given; + = active, no number; [ ] = remark or other dose. An excerpt weighted towards active compounds, which were near 0.96% of everything screened.

SMILES	F-actin modifier	E-sel TNF inh	sEH inh	Phagocyt inh	sdo1 growth	sEH act	others
CCOc1ccccc1N1C(=O)NC(=O)C(CCc2ccncc2)(CCc2ccncc2)C1=O	33*	-1	-8	/	0.94	7
CCCCC1(CN2CCCC2=O)C(=O)NC(=O)NC1=O	21	-22	0	/	0.68	0
Cn1c(=O)cc(OCC(=O)N2CCN(Cc3ccc4c(c3)OCO4)CC2)c2ccccc21	-6	-9	-6	-3	0	8
O=c1c2ccccc2nc(-c2ccoc2)n1-c1ccccc1	3	0	3	0	-0.33	-2
CC(C)COP(=O)(OCC(C)C)C(O)c1cccnc1 (centres undefined)	/	/	/	-4	0.77	/
CCc1ccc(N2C(=O)NC(=O)/C(=C/c3cccn3CCOc3ccc(C)cc3)C2=O)cc1	/	35	/	/	-0.8	/
CN1C(=O)/C(=C/c2cccn2-c2ccc3ccccc3c2)C(=O)NC1=S	7	79*	20	-2	-1.1	-18
O=C1NC(=O)N(CCC2=CCCCC2)C(=O)/C1=C\c1cccs1	/	-65	/	/	-0.87	/
CC(=O)OC(C)(C)/C=C/C(=O)[C@](C)(O)[C@H]1[C@H](O)C[C@@]2(C)[C@@H]3CC=C4[C@H](C[C@H](O)C(=O)C4(C)C)[C@]3(C)C(=O)C[C@]12C	/	60*	/	/	-0.16	/
COc1ccc(C(=O)C2(C)N(O)C(C)C(c3cccs3)=[N+]2[O-])cc1 (centres undefined)	-38	58*	0	0	0.78	4
CCCCC12CNCC(C)(CNC1)C2=O	13	100*	-8	-2	0.34	7
CCN1CCN(Cc2cc(OC)c(OC)cc2[N+](=O)[O-])CC1	16	100*	-2	1	0.95	5
Cn1cccc1/C=C1\C(=O)NC(=O)N(CCC2=CCCCC2)C1=O	/	77*	/	6	0.46	/
CCOC(=O)c1cc(CC)sc1/N=C/c1c(O)[nH]c(=S)[nH]c1=O	/	4	/	-1	14*	/	SDO1 rescue DR=0.069
CN1CCN(C(=O)OC2c3nccnc3C(=O)N2c2ccc(Cl)cn2)CC1 (centres undefined)	/	/	/	/	0.17	/
CCN1/C(=C\C=C\C2=[N+](CC)c3ccccc3C2(C)C)C(C)(C)c2ccccc21	-40	-1	-4	+[artifact]	-2.2	6
CCc1ccc(N2C(=O)NC(=O)/C(=C/c3cccn3CCOc3ccc(C(C)CC)cc3)C2=O)cc1 (centres undefined)	/	80*	/	/	-0.06	/
CC1CN(c2cc([N+](=O)[O-])ccc2Cl)CC(C)N1 (centres undefined)	/	100*	/	/	/	/
C=CCn1c(O)c(N=Nc2c(C)n(C)n(-c3ccccc3)c2=O)c(=O)[nH]c1=S	/	/	/	0	0.3	/
Cc1cc(C)cc(N2C(=O)NC(=O)/C(=C\c3cccn3-c3ccccc3)C2=O)c1	/	/	/	/	-0.73	/
Cc1ccc(-n2c(O)c(C=NCCC3=CCCCC3)c(=O)[nH]c2=O)cc1	/	-6	/	/	/	/
CCc1cccc(CC)c1NC(=S)N1CC2CC(C1)c1cccc(=O)n1C2 (centres undefined)	/	-5	/	6	0.72	/
COc1ccccc1N1C(=O)NC(=O)C(CCc2ccncc2)(CCc2ccncc2)C1=O	5	12	6	-1	0.51	-4
O=C(Nc1nc(-c2ccccc2)c(-c2ccccc2)s1)c1ccc(S(=O)(=O)N(CCCl)CCCl)cc1	/	60*	/	5	1.2	/
CN(C)CC1CSCCC1(O)c1ccc(Cl)cc1 (centres undefined)	-4	42*	-13	/	0.06	16
CN1CCN(c2ccc([N+](=O)[O-])cc2Cl)CC1	/	2	/	/	/	/
